# KB-V1 MDR tox = KB-V1 MDR subline cytotoxicity. KB-V1 MDR cells viability, CellTiter-Glo, 72 h. Potency, µM (highest dose often 46.1 µM), most hits filed as cytotoxic. hit rate 3.4% among 400,000; note: % is set by controls: 0 for no effect and ±100 for the full control effect; nearly all actives have a fitted effect of over 60% in size
#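 Readout: CellTiter-Glo luminescence, 10 min after addition. Cells: KB-V1 MDR subline, 72 h at 37 degrees C with compound. Analysis: corrected, normalized data fitted to concentration-effect curves.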
# Gal4-VP16 FLuc = counter-screen for ROR gamma inhibitors: Gal4-VP16 reporter. Drosophila S2 Gal4-VP16 UAS-luciferase, luminescence, 20 h. Potency, µM (series often up to 53.6 µM), inactives show at the highest dose activity, negative = inhibition, actives largely listed as inhibitors. hit rate 3.5% among 310,000. AID 2546;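 note: Gal4-VP16 expression switched on by copper sulfate through the metallothionein promoter; % is set by controls: 0 for no effect and ±100 for the full control effect; nearly all actives have a fitted effect of over 50% in size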
# SW480 rereplic = induces DNA re-replication in SW480 colon adenocarcinoma cells | SW480 DNA re-replication, Hoechst DNA content imaging, 48 h | Potency, µM (top dose mostly 46.1 µM), without a hit: at the highest dose re-replication activation, usual class: activators | hit rate 1.8% among 340,000 | AID 624297; note: % of control where 0% means no effect; nearly all actives have a fitted effect of over 55% in size
#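 Image-based read-out: total Hoechst fluorescence of nuclei (405 nm excitation, 500-530 nm emission), with hits raising the fraction of high-intensity nuclei. SW480 colon cells incubated 48 hr with compounds at 37 C.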
# RORgamma inh = ROR gamma (mouse) transcription inhibition; Drosophila S2 Gal4-RORgamma UAS-luciferase reporter, 20 h; Potency, µM (doses to about 53.6 µM), for the others: top-dose activity change, negative = inhibition, most hits filed as inhibitors; hit rate 5.4% among 310,000; AID 2551; note: % is set by controls: 0 for no effect and ±100 for the full control effect; nearly all actives have a fitted effect of over 60% in size
# Target sequence (P51450 whole entry, looked up, the tested form may be a part): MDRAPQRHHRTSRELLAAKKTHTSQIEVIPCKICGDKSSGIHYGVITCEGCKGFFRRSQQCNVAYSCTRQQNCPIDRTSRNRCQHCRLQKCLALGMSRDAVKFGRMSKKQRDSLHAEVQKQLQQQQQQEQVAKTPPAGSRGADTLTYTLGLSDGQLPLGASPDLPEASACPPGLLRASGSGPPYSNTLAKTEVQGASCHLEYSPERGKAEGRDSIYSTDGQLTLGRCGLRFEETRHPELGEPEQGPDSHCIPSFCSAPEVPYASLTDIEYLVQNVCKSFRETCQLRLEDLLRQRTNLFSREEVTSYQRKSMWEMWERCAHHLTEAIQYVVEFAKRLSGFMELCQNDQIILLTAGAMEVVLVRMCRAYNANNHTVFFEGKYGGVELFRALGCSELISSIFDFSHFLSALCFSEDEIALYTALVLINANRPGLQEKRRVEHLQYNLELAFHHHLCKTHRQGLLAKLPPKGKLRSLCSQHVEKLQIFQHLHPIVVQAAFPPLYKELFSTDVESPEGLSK
#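 Using a luciferase readout, inhibitors were identified by reduced reporter activity in Drosophila cells coexpressing a copper-inducible Gal4–ROR gamma fusion and UAS-driven Photinus luciferase, incubated 20 hr after 700 uM copper sulfate.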
# MCF10A rereplic = inducers of DNA re-replication in MCF 10A breast cells; MCF 10A DNA re-replication, Hoechst nuclear intensity, 48 h; Potency, µM (titrated, usually from 46.1 µM), for inactives: top-dose activity, positive = re-replication, actives largely listed as activators; hit rate 2.9% among 350,000; AID 624296; note: % of control where 0% means no effect; nearly all actives have a fitted effect of over 50% in size
# KB-3-1 cytotox = KB-3-1 parental cell cytotoxicity. Potency, µM (highest dose often 46.1 µM), usual class: cytotoxic. AID 1347075. hit rate 1.4% among 400,000. KB-3-1 viability, CellTiter-Glo ATP luminescence, 72 h; note: % is set by controls: 0 for no effect and ±100 for the full control effect; nearly all actives have a fitted effect of over 60% in size
#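 KB-3-1 cells, DMEM (no phenol red) + 10% FBS; compound by pin transfer, 72 h, 37 °C. Readout: CellTiter-Glo luminescence after 10 min. Data normalized, curve-fitted.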
# Starred values were filed as active, the others as inactive; i = inactive; ? = inconclusive; / = no result given; ! = not active in a repeat; [ ] = remark or other dose. The list is not random: actives were taken first. Their share in the collection is about 10%. Calls come from the whole dose curve; as a rule, active = well fitted curve in the direction sought with a large enough effect; inconclusive = small, poorly fitted or top-dose-only effect, or another doubt; inactive = no such curve, though single readings can be large; an effect the other way counts as inactive or inconclusive. Potency is the fitted concentration of half-maximal effect.
SMILES,KB-V1 MDR tox,Gal4-VP16 FLuc,SW480 rereplic,RORgamma inh,MCF10A rereplic,KB-3-1 cytotox
Cc1ccc(S(=O)(=O)N(C)C)cc1NC(=O)CCc1c[nH]c2ccccc12,?,-4.2%,-0.1%,43.2%,-43.3%,i
CCOc1ccc(NC(=S)NCCN2CCN(Cc3ccccc3)CC2)cc1,?,?,-17.0%,11.2µM*,2.6%,i
COc1cnc(-c2ccccn2)nc1Sc1ccccc1Cl,i,10µM*,13µM*,2.51µM*,?,?
CCCCC[C@@H](C)N1C[C@@H](COCc2ccccc2)Oc2cc(N3CC[C@@H](N(C)C)C3)ccc2S1(=O)=O,20.6µM*,/,/,/,/,?
Cc1cccc(NC(=O)C2(c3cccs3)CCOCC2)n1,16.4µM*,1.6%,-53.8%,13.3%,-3.3%,i
Cc1c(CNCCCc2ccccc2)c(C(=O)O)c(C)n1Cc1ccc(Cl)cc1,i,/,/,/,/,i
CN1C(c2ccc(F)cc2)=CS/C1=C(\C#N)c1nnc2n1-c1ccccc1SC2,i,14.6%,-4.5%,19.7%,11.6µM*,i
C=CCNC(=O)c1ccccc1NC(=O)c1ccc(Cl)c(S(=O)(=O)Nc2cc(C)ccc2C)c1,20.6µM*,-8.8%,-2.5%,43.9%,-1.6%,i
CCCCCCCC/C=C\CCCCCCCC(=O)NCc1ccc(O)c(OC)c1,/,2.7%,-3.5%,-0.6%,23.7µM*,/
COc1cc(C2=NOC(C(=O)NCc3cccnc3)C2)cc(OC)c1OC (stereo not given),i,2.6%,?,11.4%,17.5%,?
CCCN(CCC)c1nc(N)nc(-c2cc(Cl)ccc2OC)n1,?,-10.7%,2.4%,15.8µM*,1.4%,i
CC(=O)c1ccc(NS(=O)(=O)c2ccccc2)cc1,i,15.1%,-0.4%,-22.1%,2.5%,i
CN(Cc1ccccc1)C(=S)NC(=O)c1ccccc1,i,2.82µM*,-19.2%,1µM*,5.6%,i
COc1cc(-c2noc(C)c2C#Cc2ccccn2)cc(OC)c1OC,1.3µM*!,0.2%,3.66µM*,-28.0%,?,0.581µM*!
O=C(NCc1ccco1)C1CC(c2c(Cl)cccc2Cl)=NO1 (stereo not given),?,-29.5%,?,4.1%,?,?
CCOC(=O)c1cc(S(=O)(=O)Nc2cc(C)c(Cl)cc2OC)[nH]n1,i,/,/,/,/,i
COc1cccc(N2CCN(c3ncnc4c3nc3n4CCCCC3)CC2)c1,?,/,/,/,/,16.4µM*
Cc1nc2ccccc2cc1OCc1ccc(Cl)cc1,1.84µM*,3.55µM*,1.4%,?,?,2.59µM*
COc1ccc(NC(=O)CN(C)C(=O)Cc2ccc3c(c2)OCCO3)cc1,?,/,-0.3%,/,0.2%,i
CN1c2ccccc2C(=O)N2CCc3c([nH]c4ccccc34)C21 (stereo not given),/,-18.9%,/,12.6%,/,/
Cc1cc(C)cc(C(O)c2ncc(-c3ccccc3Cl)[nH]2)c1 (stereo not given),i,/,/,/,/,i
CC1(C(=O)NCc2cccs2)Cc2c(-c3ccccc3)ccnc2O1 (stereo not given),?,/,/,/,/,5.8µM*
CC(NC(=O)c1ccc(NC(=O)c2nsc3ccccc23)cc1)c1ccccc1 (stereo not given),i,/,/,/,/,i
COc1ccc(Cl)cc1N1C(=O)/C(=C\c2sccc2C)N=C1SCC(=O)NC1CC1,20.6µM*,-1.5%,9.9%,?,-2.7%,i
COc1ccccc1CC(=O)NCc1nn(-c2ccccc2)nc1C,i,-8.8%,0.2%,-4.9%,8.0%,i
SMILES,KB-V1 MDR tox,Gal4-VP16 FLuc,SW480 rereplic,RORgamma inh,MCF10A rereplic,KB-3-1 cytotox
COc1ccc(C(=O)Nc2ncc3c(n2)CC(C)CC3=O)cc1 (stereo not given),i,2.7%[10 µM],-13.3%,0.9%,-5.5%,i
CN(C)c1ccc(C=O)c(F)c1,i,/,/,/,/,i
O=C(O)/C=C/c1ccc2ccccc2c1,i,/,/,/,/,i
O=C(N/N=C/C=C/c1ccccc1[N+](=O)[O-])c1cccs1,?,?,-8.3%,?,?,i
CCc1ccc2nc(N=C(N)N)nc(C)c2c1,i,-21.1%,-1.0%,-35.3%,11.3%,23.1µM*
Cc1cccc(-c2cc3nc4c(c(N5CCOCC5)n3n2)CCCC4)c1,?,/,-0.1%,3.8%[0.365 µM],1.0%,i
COc1cccc(CNC(=O)c2cccc(N3CCCS3(=O)=O)c2)c1,i,/,/,/,/,i
Cc1ccccc1NC(=O)Cn1nnc(C(=O)NCc2ccco2)c1N,?,5.9%,14.6µM*,-5.6%,?,18.4µM*!
Cn1cccc1C(=O)N1CCC2(CCCN(C(=O)Nc3cccc(C#N)c3)C2)CC1,/,-5.2%,/,-12.1%,/,/
CC(=O)Oc1ccc2c(=O)c(Oc3ccccc3)coc2c1OC(C)=O,13µM*,-1.2%,?,-0.1%,?,?
Cc1ccccc1-c1n[nH]c(=S)n1/N=C/c1c(C)nn(-c2ccccc2)c1C,?,?,-2.5%,4.47µM*,3.9%,i
O=C(N/N=C/c1cccnc1)c1cc(-c2ccc(Cl)cc2)nc2ccccc12,?,/,8.7%,/,?,i
O=C(N/N=C/c1ccc[nH]1)c1ccccc1OCc1ccc(F)cc1,i,-13.8%,-15.8%,?,7.0%,i
Cc1ccc(C)c(S(=O)(=O)N2CCN(C(=O)CNC(=O)c3ccc4ccccc4c3)CC2)c1,23.1µM*,/,?,/,?,?
O=C(c1cnccn1)N1CCC[C@@]2(CCN(c3ccccn3)C2)C1,/,-1.7%,/,-4.6%,/,/
CCOc1ccc(CCNC(=O)c2[nH]c(C)c(C(C)=O)c2C)cc1OCC,18.4µM*,0.1%,3.5%,-12.5%,0.1%,i
Cc1occc1-c1nnc(SCC(=O)Nc2nc(-c3ccccc3)cs2)o1,i,-20.6%,?,?,18.4µM*,i
CC(C)CN1CCC2(CC1)CCN(C(=O)c1cnccn1)CC2,/,-4.1%,/,-8.8%,/,/
CC(C)CC1OC(C(C)C)Cc2[nH]c(=S)[nH]c(=O)c21 (stereo not given),i,/,/,/,/,i
COc1ccc([N+](=O)[O-])cc1NC(=O)Cc1ccc(C)cc1,i,-8.7%,-1.9%,6.6%[10 µM],6.1%,i
CO[C@@H]1COC(=O)[C@H](C)NC(=O)C/C=C\[C@@H](C)[C@@H](NS(=O)(=O)c2ccc(C)cc2)COC(=O)C/C=C\[C@@H]1C,/,-0.8%[10 µM],/,-1.2%[10 µM],/,/
Cc1nn(C)cc1/C=N\NC(=O)c1ccc2c(c1)c(C)c(C)n2Cc1ccccc1,i,?,1.1%,15.8µM*,?,i

# Screening results as filed in PubChem BioAssay.
